PubChem BioAssay AID2401 (Southern Research Specialized Biocontainment Screening …, 2010)
In all, about 2,200 compounds went through this assay and about 530 (24%) were called active.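 Rule for the calls: active = inhibition above a set limit at one or more concentrations of the dose series; inactive = inhibition under that limit at every dose.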 These entries were drawn from the full list. A call without a number means that no potency is given here. Potency and affinity values are given separately.

Assay: nmpC-GFP reporter counter-screen in S. Typhimurium, dose response, counter-screen for PhoP regulon inhibitor project, Salmonella Typhimurium, GFP fluorescence (AID 2401);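 note: S. typhimurium with Mg-insensitive nmpC-GFP reporter grown at 10 µM Mg2+; drop in reporter fluorescence reflects general culture growth inhibition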
Settings: 4 h; series mostly up to 150 µM

| Structure (SMILES) | outcome |
| --- | --- |
| c1ccc(-c2nnc(SCCC3OCCCO3)o2)cc1 | inactive |
| COc1ccc(S(=O)(=O)n2nc(OC(=O)c3ccccc3Br)cc2N)cc1 | inactive |
| CCC(=O)c1ccc(OCC(O)CNCc2ccc(F)cc2)cc1 (stereo not drawn) | inactive |
| COc1ccc(N(C(=O)CCl)C(C(=O)NCCc2ccccc2)c2cccs2)cc1 (stereo not drawn) | inactive |
| COc1cccc(OCC(O)CN2CCN(c3ccccn3)CC2)c1 (stereo not drawn) | inactive |
| COc1ccc(C2=C(Nc3ccc(C)cc3)c3ccccc3C2=O)cc1 | inactive |
| Cc1cc(Nc2ccccc2)nc2cc(O)ccc12 | inactive |
| COc1ccc(NC2=Nc3cccc4cccc2c34)cc1 | inactive |
| Cc1cc(=O)oc2cc(OCC(O)CN3CCc4ccccc4C3)ccc12 (stereo not drawn) | inactive |
| C=CCN(C(=O)c1cccc(S(=O)(=O)N2CCN(C)CC2)c1)c1nc(-c2ccccc2)cs1 | inactive |
| O=C(O)CCc1nnc2n(Cc3ccc(F)cc3)c(=O)c3ccccc3n12 | inactive |
| Cc1nc(-c2ccccn2)sc1C(=O)Nc1ccc(F)cc1F | inactive |
| CN(C(=O)/C=C/c1ccccc1)C1CCS(=O)(=O)C1 (stereo not drawn) | inactive |
| COc1ccccc1N1CCN(c2ccc(-c3ccccc3)nn2)CC1 | inactive |
| COc1cc(CNCc2ccccn2)ccc1OCC(=O)NC(C)(C)C | inactive |
| Cc1ccc(NS(=O)(=O)c2ccccc2)c2c1CC(C)(C)O2 | inactive |
| Cc1cc(C)nc(N(C#N)C(C)C(=O)N(C)C)n1 (stereo not drawn) | inactive |
| Cc1cc2cc(CCNC(=O)c3cccs3)c(=O)[nH]c2cc1C | inactive |
| Cc1ccc(C(=O)Nc2ccccc2C(N)=O)o1 | inactive |
| COc1cccc(Cn2cnc3c(NS(=O)(=O)c4cccc(Cl)c4Cl)c(C)c(C)cc32)c1 | inactive |
| Cc1[nH]c2ccccc2c1C(=O)CN1CCSCC1 | inactive |
| CC(C)(C)c1ccc(NC(=O)COC(=O)c2ccc([N+](=O)[O-])s2)cc1 | inactive |
| Cc1cc(=O)oc(C)c1C(=O)NCc1cccnc1 | inactive |
| Cc1nn(CCOc2ccccc2)c(=O)n1-c1ccc(F)cc1 | inactive |
| Cc1cccc(NC(=O)Cn2c(/C=C/c3ccccc3)nc3ccccc32)c1 | inactive |

| Structure (SMILES) | outcome |
| --- | --- |
| O=C(NCc1ccco1)c1c2c(nc3ccccc13)CCC2 | inactive |
| Cc1ccc(C(=O)NNc2c3ccccc3nc3ccccc23)cc1 | inactive |
| Cc1cccc(OCC(=O)NNc2c3ccccc3nc3ccccc23)c1 | inactive |
| Cc1ccc(CSCc2nc3ccccc3[nH]2)cc1 | inactive |
| Cc1ccccc1NC(=O)c1sc2nc3c(c(-c4ccco4)c2c1N)CCC3 | inactive |
| Cn1c(-c2ccc3c(c2)OCO3)cnc1NCc1cccc(Cl)c1 | inactive |
| CC(=O)c1c(C)n([O-])c2ccccc2[n+]1=O | inactive |
| COC(=O)c1sccc1NC(=O)C1C2C=CC(O2)C1C(=O)O (stereo not drawn) | inactive |
| COC(=O)c1ccc2nc(C(F)(F)F)[nH]c2c1 | inactive |
| N#CCCN(C(=O)CN1C(=O)NC2(CCCC2)C1=O)c1ccccc1F | inactive |
| O=C1C(Nc2ccccc2)=C/C(=N/S(=O)(=O)c2cccs2)c2ccccc21 | inactive |
| COc1cc(C=O)ccc1OCCCOc1ccccc1[N+](=O)[O-] | inactive |
| Cc1snc(S(=O)(=O)/C(C#N)=N\Nc2ccccc2)c1C#N | inactive |
| C(=Nc1ccc(Nc2ccccc2)cc1)c1ccc2ccccc2c1 | inactive |
| Cc1ccsc1C=Nc1ccc(O)cc1 | inactive |
| Cc1nnc(NC(=O)CSc2ncnc3scc(-c4ccccc4)c23)s1 | inactive |
| Cc1onc(-c2c(F)cccc2Cl)c1C(=O)Nc1cccc(Cn2cccn2)c1 | inactive |
| CCOc1ccc(NC(=O)CCC(=O)n2nc(C)cc2C)cc1 | inactive |
| COc1nccnc1NS(=O)(=O)c1ccc(NC(=S)NC(=O)c2cccnc2)cc1 | inactive |
| COc1cc(OC)c(C(=O)Nc2ccc(S(=O)(=O)Nc3ncccn3)cc2)cc1OC | inactive |
| Cc1ccc(-c2nc3ccccc3s2)cc1S(=O)(=O)N1CCCC1 | inactive |
| CCOC(=O)Cc1ccc2sc(-c3ccccc3)nc2c1 | inactive |
| COc1ccc(C2=NOC(C(=O)Nc3ccc(C)cc3)C2)cc1OC (stereo not drawn) | inactive |
| COc1cccc(C2CC(c3ccccc3OC)n3nc(N)nc3N2)c1 (stereo not drawn) | inactive |
| CCCc1cc(C(=O)NNC(=S)NC(C)c2ccccc2)cs1 (stereo not drawn) | inactive |

| Structure (SMILES) | outcome |
| --- | --- |
| Cc1ccc(-n2sc3ccccc3c2=O)cc1S(=O)(=O)N1CCCCC1 | inactive |
| CCNC(=O)COC(=O)CCC(=O)c1cccs1 | inactive |
| FC(F)(F)c1cc(C(F)(F)F)c2ccc(Oc3ccccc3)nc2n1 | inactive |
| Fc1ccccc1COc1ccc(Br)cc1CNCc1ccncc1 | inactive |
| O=C(Cc1ccccc1)NCc1ccc(F)cc1 | inactive |
| O=C(Nc1ccc(S(=O)(=O)Nc2nccs2)cc1)c1cc(-c2ccccc2)nc2ccccc12 | inactive |
| COc1ccc(C(C)=O)c2c(O)cccc12 | inactive |
| CC1(C)CC(=O)C2=C(C1)OC1=C(C(=O)CC(C)(C)C1)C2c1ccc(O)cc1O | inactive |
| c1ccc(-n2cnc3cc(NCc4ccccn4)ccc32)cc1 | inactive |
| CCOC(=O)C1(S(=O)(=O)c2ccccc2)CCN(Cc2ccc(Cl)cc2)CC1 | inactive |
| O=C(Nc1ccc2c(c1)oc1ccccc12)N1CCOCC1 | inactive |
| CCOc1ccccc1OCC(=O)Nc1ccc(S(=O)(=O)Nc2nc(C)cc(C)n2)cc1 | inactive |
| Cc1ccc(SC(c2ccc(C)cc2)C(Cn2cncn2)C(=O)c2ccccc2)cc1 (stereo not drawn) | inactive |
| CN(C)c1nc(N)nc(Cn2ccnc2)n1 | inactive |
| N/C(=N\OC(=O)c1cccs1)C1(c2ccc(Cl)cc2Cl)CC1 | inactive |
| COc1cc(C2Nc3cccc4cccc(c34)N2)cc(OC)c1O | inactive |
| COc1cccc(C2CC(=O)Nc3cc(OC)c(OC)c(OC)c32)c1OC (stereo not drawn) | inactive |
| C=CCc1ccccc1OCC(O)CN1CCN(CCN2C(=O)c3cccc4cccc(c34)C2=O)CC1 (stereo not drawn) | inactive |
| C=C(C)Cn1c(CCn2c3ccccc3c3ccccc32)n[nH]c1=S | inactive |
| CN(C(=O)c1cccc(C#N)c1)c1nnc(-c2cnccn2)s1 | inactive |
| Cn1c(CC(=O)Nc2ccc(Cl)c(Cl)c2)nnc1SCC(=O)Nc1nccs1 | inactive |
| Cc1cc2ncn(CC(O)COc3cccc(C(=O)O)c3)c2cc1C (stereo not drawn) | inactive |
| N#Cc1c(N)nc(SCC(=O)NC2CCCCC2)c(C#N)c1-c1ccc(Cl)cc1 | inactive |
